Results filed as inconclusive are left out. Calls of active or inactive are those of the source. Unless noted, the call rests on the fitted dose curve; in most records, active means well fitted curve in the direction sought with a large enough effect in the repeat runs; inconclusive means weak or mixed curves; inactive means no such curve, though single readings can be large; an effect the other way counts as inactive or inconclusive.
How the values were obtained:
[1] = qHTS assay to identify small molecule antagonists of the glucocorticoid receptor (GR) signaling pathway - cell viability counter screen (AID 720693); further: nearly all actives have a fitted effect of over 55% in size
[2] = qHTS assay for identifying genotoxic compounds that show differential cytotoxicity against isogenic chicken DT40 cell lines with known DNA damage response pathways - Rev3 mutant cell line (AID 743014); further: nearly all actives have a fitted effect of over 55% in size
[3] = qHTS assay for identifying genotoxic compounds that show differential cytotoxicity against isogenic chicken DT40 cell lines with known DNA damage response pathways - Rad54/Ku70 mutant cell line (AID 743015); further: nearly all actives have a fitted effect of over 60% in size
[4] = qHTS assay to identify small molecule antagonists of the androgen receptor (AR) signaling pathway - cell viability counter screen (AID 743033; further: nearly all actives have a fitted effect of over 45% in size)
[5] = biological target: Androgen receptor (Homo sapiens) (UniProt P10275); experiment: qHTS assay to identify small molecule agonists of the androgen receptor (AR) signaling pathway using the MDA cell line (AID 743040; further: nearly all actives have a fitted effect of over 20% in size)
Chain of Androgen receptor (Homo sapiens) (P10275 whole entry, looked up): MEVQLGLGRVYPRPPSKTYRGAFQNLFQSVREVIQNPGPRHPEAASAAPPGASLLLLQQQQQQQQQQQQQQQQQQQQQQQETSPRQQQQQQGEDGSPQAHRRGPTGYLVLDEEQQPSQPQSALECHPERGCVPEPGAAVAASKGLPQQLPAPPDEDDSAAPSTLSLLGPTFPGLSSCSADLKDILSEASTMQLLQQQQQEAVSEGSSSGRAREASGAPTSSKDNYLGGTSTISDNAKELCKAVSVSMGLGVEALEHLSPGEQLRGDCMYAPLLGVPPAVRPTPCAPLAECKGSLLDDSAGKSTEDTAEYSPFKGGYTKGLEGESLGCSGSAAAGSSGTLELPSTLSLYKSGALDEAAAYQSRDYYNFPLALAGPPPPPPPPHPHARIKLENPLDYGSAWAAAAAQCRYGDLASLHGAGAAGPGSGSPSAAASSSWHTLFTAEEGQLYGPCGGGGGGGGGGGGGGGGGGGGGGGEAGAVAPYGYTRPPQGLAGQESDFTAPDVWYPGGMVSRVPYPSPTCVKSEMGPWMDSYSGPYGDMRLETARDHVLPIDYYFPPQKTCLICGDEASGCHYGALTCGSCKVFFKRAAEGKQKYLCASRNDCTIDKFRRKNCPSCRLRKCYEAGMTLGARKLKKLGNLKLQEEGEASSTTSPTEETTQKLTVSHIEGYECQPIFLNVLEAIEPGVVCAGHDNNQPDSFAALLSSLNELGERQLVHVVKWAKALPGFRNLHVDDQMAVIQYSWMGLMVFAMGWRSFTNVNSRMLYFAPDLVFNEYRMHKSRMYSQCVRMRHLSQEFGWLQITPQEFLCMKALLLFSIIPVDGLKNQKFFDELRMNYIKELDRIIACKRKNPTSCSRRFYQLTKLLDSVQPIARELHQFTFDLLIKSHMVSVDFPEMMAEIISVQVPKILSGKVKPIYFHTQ
Procedure, shortened: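 Stable MMTV-luciferase reporter in MDA-kb2 cells; note the promoter carries GR as well as AR response elements. 16 h compound treatment, 37C, 0% CO2; ONE-Glo luminescence endpoint.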

[6] = qHTS assay to identify small molecule antagonists of the androgen receptor (AR) signaling pathway using the MDA cell line - cell viability counter screen (AID 743041; further: nearly all actives have a fitted effect of over 45% in size)
Procedure, shortened: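 Using the breast carcinoma line MDA-kb2 AR-luc, test chemicals were co-incubated with R1881 for 16 h; CellTiter-Fluor reagent, added at 15.5 h, provided a fluorescence measure of live cells.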

[7] = biological target: Androgen receptor (Homo sapiens) (UniProt P10275); experiment: qHTS assay to identify small molecule antagonists of the androgen receptor (AR) signaling pathway using the MDA cell line (AID 743042; further: nearly all actives have a fitted effect of over 55% in size)
Procedure, shortened: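 Antagonist mode: compounds plus R1881 agonist added to MDA-kb2 AR-luc cells, incubated 16 h at 37C. Luciferase reporter luminescence quantified, with multiplexed CellTiter-Fluor readout for cell viability.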

[8] = qHTS assay to identify small molecule antagonists of the thyroid receptor (TR) signaling pathway - cell viability counter screen (AID 743064); further: nearly all actives have a fitted effect of over 50% in size
Procedure, shortened: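 In-well cytotoxicity read by CellTiter-Fluor (30 min, 37 C) following 23.5 h exposure of GH3 cells bearing a TRE-luciferase sensor. Compounds were added alongside 1 nM (final) T3 to drive TR transactivation.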

[9] = system: thyroid hormone receptor (rat, GH3 cells); experiment: qHTS assay to identify small molecule agonists of the thyroid receptor (TR) signaling pathway (AID 743066; calls by dose curve)
[10] = qHTS assay to identify small molecule antagonists of the estrogen receptor alpha (ER-alpha) signaling pathway - cell viability counter screen (AID 743074; calls by dose curve; further: nearly all actives have a fitted effect of over 45% in size)
[11] = qHTS assay to identify small molecule antagonists of the estrogen receptor alpha (ER-alpha) signaling pathway using the BG1 cell line - cell viability counter screen (AID 743081);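 further: compound given together with 17beta-estradiol as the ER stimulus; nearly all actives have a fitted effect of over 45% in size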
Aromatase (Homo sapiens) = Aromatase (Homo sapiens) (UniProt P11511); experiment: qHTS assay to identify aromatase inhibitors (AID 743083); further: nearly all actives have a fitted effect of over 55% in size
Chain of Aromatase (Homo sapiens) (P11511 whole entry, looked up): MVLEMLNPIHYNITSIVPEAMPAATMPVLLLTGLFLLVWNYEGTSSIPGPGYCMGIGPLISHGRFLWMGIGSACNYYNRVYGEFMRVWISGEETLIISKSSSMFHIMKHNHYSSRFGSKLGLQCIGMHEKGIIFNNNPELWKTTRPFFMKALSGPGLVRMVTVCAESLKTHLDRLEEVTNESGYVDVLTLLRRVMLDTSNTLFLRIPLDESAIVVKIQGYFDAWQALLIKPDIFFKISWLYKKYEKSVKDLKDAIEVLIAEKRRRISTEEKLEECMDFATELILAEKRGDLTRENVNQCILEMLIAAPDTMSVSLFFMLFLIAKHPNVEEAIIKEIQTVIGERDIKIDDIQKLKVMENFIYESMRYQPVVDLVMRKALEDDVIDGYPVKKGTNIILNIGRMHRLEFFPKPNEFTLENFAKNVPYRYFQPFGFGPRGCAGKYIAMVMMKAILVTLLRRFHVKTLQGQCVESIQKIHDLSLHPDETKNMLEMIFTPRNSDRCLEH

[12] = qHTS assay for identifying genotoxic compounds that show differential cytotoxicity against isogenic chicken DT40 cell lines with known DNA damage response pathways - wild type cell line (AID 743012); further: nearly all actives have a fitted effect of over 60% in size
Procedure, shortened: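 CellTiter-Glo luminescence readout of viability in wild type DT40 cells after 40 h compound exposure at 37 C/5% CO2; 300 cells/well; reagent incubated 30 min at room temperature before reading.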

[13] = qHTS assay to identify small molecule antagonists of the thyroid receptor (TR) signaling pathway (AID 743065); further: nearly all actives have a fitted effect of over 55% in size
Procedure, shortened: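 Antagonism measured as loss of luciferase signal in GH3 cells stably carrying a TRE-luciferase reporter, co-treated with compound and T3 (1 nM final) for 23.5 h at 37 C. Viability was read in the same well by CellTiter-Fluor.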

[14] = biological target: Estrogen receptor (Homo sapiens) (UniProt P03372); experiment: qHTS assay to identify small molecule antagonists of the estrogen receptor alpha (ER-alpha) signaling pathway (AID 743069; active means well fitted curve in the direction sought with a large enough effect in the signal ratio in the repeat runs, not every such curve was filed as active; the % refers to the signal ratio)
Chain of Estrogen receptor (Homo sapiens) (P03372 whole entry, looked up): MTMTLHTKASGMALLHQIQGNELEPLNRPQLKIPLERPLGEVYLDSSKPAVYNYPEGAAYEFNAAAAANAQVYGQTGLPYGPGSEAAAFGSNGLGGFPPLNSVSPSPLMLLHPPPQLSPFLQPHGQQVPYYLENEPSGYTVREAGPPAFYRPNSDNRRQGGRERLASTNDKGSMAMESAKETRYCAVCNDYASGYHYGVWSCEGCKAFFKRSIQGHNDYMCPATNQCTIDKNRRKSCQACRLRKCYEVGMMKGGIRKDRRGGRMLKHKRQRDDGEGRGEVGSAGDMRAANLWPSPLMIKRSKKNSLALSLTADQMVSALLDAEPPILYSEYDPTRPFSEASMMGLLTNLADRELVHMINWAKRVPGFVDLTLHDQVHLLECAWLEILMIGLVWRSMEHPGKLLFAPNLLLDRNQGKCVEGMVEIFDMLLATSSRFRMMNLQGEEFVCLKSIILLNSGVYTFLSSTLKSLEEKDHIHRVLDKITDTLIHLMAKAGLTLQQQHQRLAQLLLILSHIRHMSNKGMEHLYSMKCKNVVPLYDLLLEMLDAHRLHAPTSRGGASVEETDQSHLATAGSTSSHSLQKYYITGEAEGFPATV
Procedure, shortened: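 Fluorescence intensity from a beta-lactamase FRET substrate served as the read-out. Cells: HEK293 with stably integrated ER-alpha-UAS-bla reporter. Agonist 17beta-estradiol was co-added with compounds; incubation 18 hr at 37C, substrate 2 hr at room temperature.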

[15] = biological target: Estrogen receptor (Homo sapiens) (UniProt P03372); experiment: qHTS assay to identify small molecule agonists of the estrogen receptor alpha (ER-alpha) signaling pathway (AID 743075; calls by dose curve)
[16] = biological target: Estrogen receptor (Homo sapiens) (UniProt P03372); experiment: qHTS assay to identify small molecule agonists of the estrogen receptor alpha (ER-alpha) signaling pathway using the BG1 cell line (AID 743079); details: BG1Luc4E2 cells, ERE-luciferase agonist, 22 h; activation: at 70.3 µM (top of the series); further: nearly all actives have a fitted effect of over 20% in size
[17] = qHTS assay to identify small molecule antagonists of the estrogen receptor alpha (ER-alpha) signaling pathway using the BG1 cell line (AID 743080; calls by dose curve; further: nearly all actives have a fitted effect of over 25% in size)
Procedure, shortened: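 Antagonist mode: compounds in DMSO were pinned onto BG1-Luc-4E2 cells alongside 17beta-estradiol agonist, incubated 21.5 h, and ERE-driven luciferase measured with ONE-Glo. Cytotoxicity was multiplexed using CellTiter-Fluor fluorescence.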
On the % scale 0 is the no-effect control and ±100 the full control effect.

O=c1[nH]c(Cl)c(Cl)cc1Cl
inactive: Potency [1] | Potency [2] | Potency [3] | Potency [4] | outcome [5] | Potency [6] | Potency [7] | Potency [8] | Potency [9] | Potency [10] | Potency [11] | Potency (Aromatase (Homo sapiens))

COc1c2c(cc3c1OCO3)CCN(C)C2
inactive: Potency [1] | Potency [12] | Potency [3] | Potency [4] | Potency [6] | Potency [8] | Potency [13] | Potency [9] | Potency [14] | Potency [10] | Potency [15] | Potency [16] | Potency [17] | Potency (Aromatase (Homo sapiens))

C1=CCC=C1
inactive: Potency [1] | Potency [2] | Potency [3] | Potency [4] | Potency [6] | Potency [8] | Potency [13] | Potency [9] | Potency [10] | Potency [11]

CCCCC/C=C\C/C=C\C/C=C\C/C=C\CCCC(=O)NCC(=O)O
inactive: viability change, negative = cytotoxic [1] -8.97% [at 7.04 µM] | activity change, negative = cytotoxicity [12] 16.5% [at 8.52 µM] | activity change, negative = cytotoxicity [3] 4.36% [at 8.55 µM] | viability change, negative = cytotoxic [6] -2.98% [at 8.47 µM] | activity change, negative = cytotoxic [8] 12.7% [at 8.44 µM] | activity, negative = inhibition [13] 6.65% [at 8.44 µM] | activation [9] 2.19% [at 8.08 µM] | activity, negative = inhibition [14] -29.7% [at 6.71 µM] | activity, negative = cytotoxicity [10] -15.9% [at 6.72 µM] | activation [15] -3.03% [at 6.71 µM] | activation [16] 2.37% [at 8.47 µM] | activity change, negative = inhibition [17] 0.823% [at 8.47 µM] | activity change, negative = cytotoxicity [11] 0.607% [at 8.47 µM] | activity, negative = inhibition (Aromatase (Homo sapiens)) 4.53% [at 8.47 µM]

C#CCO
inactive: Potency [1] | Potency [12] | Potency [3] | Potency [4] | Potency [14] | Potency [10] | Potency [15] | Potency [16] | Potency [17] | Potency [11] | Potency (Aromatase (Homo sapiens))

CN(C)CCc1c[nH]c2ccccc12
inactive: Potency [1] | Potency [2] | Potency [3] | Potency [4] | Potency [6] | Potency [8] | Potency [13] | Potency [9] | Potency [10] | Potency [11]

Clc1c(Cl)c(Cl)c(Cl)c(Cl)c1Cl
inactive: viability change, negative = cytotoxic [1] -7.19% [at 7.04 µM] | activity change, negative = cytotoxicity [12] 20.8% [at 8.52 µM] | activity change, negative = cytotoxicity [3] -2.7% [at 8.55 µM] | activity change, negative = cytotoxicity [4] 3.9% [at 7.04 µM] | viability change, negative = cytotoxic [6] -2.06% [at 8.47 µM] | activity change, negative = cytotoxic [8] -0.947% [at 8.44 µM] | activity, negative = inhibition [13] 0.884% [at 8.44 µM] | activation [9] -1.24% [at 8.08 µM] | activity, negative = cytotoxicity [10] 18.2% [at 6.72 µM] | activity change, negative = cytotoxicity [11] 5.59% [at 8.47 µM]

CC(=O)[O-].CC(=O)[O-].CC(=O)[O-].[Sb+3]
inactive: viability change, negative = cytotoxic [1] -0.477% [at 7.04 µM] | activity change, negative = cytotoxicity [12] -1.26% [at 8.52 µM] | activity change, negative = cytotoxicity [3] -0.679% [at 8.55 µM] | activity change, negative = cytotoxicity [4] -2.21% [at 7.04 µM] | activity change, negative = cytotoxic [8] 15.9% [at 8.44 µM] | activation [9] 0.26% [at 8.08 µM] | activity, negative = cytotoxicity [10] 16.3% [at 6.72 µM] | activity change, negative = cytotoxicity [11] 10.6% [at 8.47 µM] | activity, negative = inhibition (Aromatase (Homo sapiens)) 2.18% [at 8.47 µM]

Source: PubChem BioAssay (Tox21)
